Several values for one entry are separate records, joined by “and”; a condition that tells them apart may be missing. Equal entries are not always repeated. The campaign covered roughly 5,500 compounds. About 2,000 (36%) were called active. Not shown: some 18% with an inconclusive outcome. Cut-off read from the data, not from the text of the source: active = normalized growth mostly below about 0.91 (no sharp cut-off); inconclusive = no clear call, values can overlap the other calls; inactive = mostly above about 0.92. Some of the results follow.
Experiment: chemical genetic growth profiling, strain panel (AID 1159580);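 note: tested at 20 µM; growth read once vehicle control cultures reached saturation at 30 °C; 1 = growth at the plate median or of vehicle wells; lower values mean less growth of the strain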
Details: S. cerevisiae deletion strains, growth OD

Measured: normalized growth

CCN1CCN(C(=O)NC(C(=O)N[C@@H]2C(=O)N3[C@@H]2SC(C)(C)[C@@H]3C(=O)O)c2ccccc2)C(=O)C1=O (stereo partly specified)
inactive: locus YAL013W, strain DEP1, hits give low values 1.01 | locus YAL021C, strain ccr4, hits give low values 1 | locus YAL026C, strain drs2, hits give low values 0.999 | locus YAL030W, strain snc1, hits give low values 1.01 | locus YBL061C, strain skt5, hits give low values 0.999 | locus YBR009C, strain hhf1, hits give low values 1.02 | locus YBR021W, strain FUR4, hits give low values 1.01 | locus YBR023C, strain chs3, hits give low values 1.01 | locus YBR171W, strain sec66, hits give low values 1 | locus YBR229C, strain ROT2, hits give low values 1.01 | locus YBR231C, strain swc5, hits give low values 0.98 | locus YBR279W, strain paf1, hits give low values 1 | locus YCL011C, strain gbp2, hits give low values 1.02 | locus YCL016C, strain dcc1, hits give low values 1 | locus YCL029C, strain bik1, hits give low values 1.02 | locus YCL061C, strain MRC1, hits give low values 0.995 | locus YCL069W, strain vba3, hits give low values 0.99 | locus YCR088W, strain abp1, hits give low values 1 | locus YDL005C, strain med2, hits give low values 0.988 | locus YDL035C, strain GPR1, hits give low values 0.988 | locus YDL040C, strain nat1, hits give low values 0.989 | locus YDL074C, strain BRE1, hits give low values 0.993 | locus YDL101C, strain DUN1, hits give low values 1.02 | locus YDL134C, strain PPH21, hits give low values 1.01 | locus YDL185W, strain tfp1, hits give low values 1.02 | locus YDL192W, strain arf1, hits give low values 1.01 | locus YDR001C, strain nth1, hits give low values 0.991 | locus YDR069C, strain doa4, hits give low values 0.997 | locus YDR101C, strain arx1, hits give low values 1.01 | locus YDR137W, strain rgp1, hits give low values 0.975 | locus YDR150W, strain NUM1, hits give low values 1.02 | locus YDR159W, strain sac3, hits give low values 1 | locus YDR162C, strain NBP2, hits give low values 0.997 | locus YDR195W, strain ref2 0.959 | locus YDR297W, strain sur2, hits give low values 0.996 | locus YDR318W, strain mcm21, hits give low values 1.02 | locus YDR334W, strain swr1, hits give low values 1 | locus YDR335W, strain msn5, hits give low values 0.999 | locus YDR388W, hits give low values 1.01 | locus YDR392W, strain spt3, hits give low values 1.03 | locus YDR502C, strain sam2, hits give low values 1.01 | locus YEL003W, strain gim4, hits give low values 1.01 | locus YEL037C, strain rad23, hits give low values 0.997 | locus YEL061C, strain CIN8 (second series), hits give low values 1 | locus YEL061C, strain CIN8, hits give low values 1.01 | locus YER015W, strain faa2, hits give low values 0.992 | locus YER016W, strain bim1, hits give low values 1 | locus YER110C, hits give low values 1.02 | locus YER111C, strain swi4, hits give low values 1 | locus YER155C, strain BEM2 (second series), hits give low values 0.993 | locus YER155C, strain BEM2, hits give low values 0.991 | locus YER167W, strain BCK2, hits give low values 1.01 | locus YFR010W, strain ubp6, hits give low values 0.984 | locus YGL078C, strain dbp3, hits give low values 1.01 | locus YGL086W, strain mad1, hits give low values 1.02 | locus YGL167C, strain pmr1, hits give low values 1 | locus YGL173C, strain kem1, hits give low values 0.991 | locus YGL227W, strain vid30, hits give low values 0.989 | locus YGL240W, strain doc1, hits give low values 0.975 | locus YGL248W, strain PDE1, hits give low values 1.01 | locus YGL253W, strain hxk2, hits give low values 0.999 | locus YGR078C, strain PAC10, hits give low values 1.02 | locus YGR135W, strain pre9, hits give low values 1 | locus YGR229C, strain SMI1, hits give low values 1 | locus YGR252W, strain gcn5, hits give low values 1.01 | locus YHR013C, strain ard1, hits give low values 0.975 | locus YHR027C, strain rpn1, hits give low values 0.996 | locus YHR030C, strain SLT2, hits give low values 1.01 and 1 | locus YHR079C, strain IRE1 (second series), hits give low values 1.02 | locus YHR079C, strain IRE1, hits give low values 1.01 | locus YHR094C, strain hxt1, hits give low values 1.01 | locus YHR129C, strain ARP1, hits give low values 1 | locus YHR142W, strain chs7, hits give low values 0.998 | locus YHR200W, strain rpn10, hits give low values 1.01 | locus YIL066C, strain RNR3, hits give low values 1.01 | locus YIL073C, strain SPO22, hits give low values 1.05 | locus YIL125W, strain kgd1, hits give low values 1.01 | locus YIR030C, strain dcg1, hits give low values 1.01 | locus YJL092W, strain hpr5, hits give low values 1 | locus YJL095W, strain BCK1 (second series), hits give low values 1 | locus YJL095W, strain BCK1, hits give low values 1 and 0.999 | locus YJL115W, strain asf1, hits give low values 0.996 | locus YJL129C, strain trk1, hits give low values 0.993 | locus YJL134W, strain LCB3, hits give low values 1.01 | locus YJL154C, strain vps35, hits give low values 1 | locus YJL164C, strain tpk1, hits give low values 0.99 | locus YJL166W, strain qcr8, hits give low values 0.992 | locus YJL168C, strain set2, hits give low values 1.01 | locus YJL187C, strain SWE1 (second series), hits give low values 1.03 | locus YJR043C, strain POL32, hits give low values 0.994 | locus YJR066W, strain TOR1, hits give low values 0.953

— PubChem BioAssay AID1159580 (chemical genetic matrix, 2015)
